The results in this text go back to ChEMBL document CHEMBL3433997, “St. Jude Leishmania screening dataset” (2016).

What all share (format): functional
Experiment [1] deals with Solute carrier family 2, facilitated glucose transporter member 1 (Homo sapiens) (UniProt P11166). Put plainly: ST_JUDE_LEISH: Cytotoxicity at 2uM final concentration against transgenic Leishmania Mexicana promastigotes LmGLUT1 that are glucose transport deficient and complemented with the human glucose transporter GLUT1. Activity is measured by DNA content using SYBR green in vitro.
Solute carrier family 2, facilitated glucose transporter member 1 (Homo sapiens), sequence (P11166 whole entry): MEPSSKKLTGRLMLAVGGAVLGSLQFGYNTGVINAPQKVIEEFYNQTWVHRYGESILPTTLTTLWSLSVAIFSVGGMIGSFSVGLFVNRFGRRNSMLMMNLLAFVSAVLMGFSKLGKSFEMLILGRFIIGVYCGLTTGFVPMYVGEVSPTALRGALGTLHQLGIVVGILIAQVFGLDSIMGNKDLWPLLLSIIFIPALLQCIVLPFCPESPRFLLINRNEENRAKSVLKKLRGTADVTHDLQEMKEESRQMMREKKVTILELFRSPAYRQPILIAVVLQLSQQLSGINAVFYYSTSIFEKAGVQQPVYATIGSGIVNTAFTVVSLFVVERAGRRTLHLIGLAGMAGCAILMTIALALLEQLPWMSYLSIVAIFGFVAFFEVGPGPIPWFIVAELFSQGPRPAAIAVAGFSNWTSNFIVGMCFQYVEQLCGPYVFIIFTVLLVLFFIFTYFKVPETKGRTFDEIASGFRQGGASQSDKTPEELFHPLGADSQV

Experiment [2] addresses Hexose transporter 1 (Plasmodium falciparum) (UniProt O97467). Put plainly: ST_JUDE_LEISH: Cytotoxicity at 2uM final concentration against transgenic Leishmania Mexicana promastigotes LmPfHT that are glucose transport deficient and complemented with the Plasmodium falciparum hexose transporter. Activity is measured by DNA content using SYBR green in vitro.
Experiment [3] deals with Glucose transporter (Leishmania mexicana) (UniProt O61059). Nature of the experiment: ST_JUDE_LEISH: Cytotoxicity at 2uM final concentration against transgenic Leishmania Mexicana promastigotes LmGT2 that are glucose transport deficient and complemented with the L. Mexicana glucose transporter 2. Activity is measured by DNA content using SYBR green in vitro.

Each structure is given as a SMILES string.

For `O=C(/C=C/c1ccc(Cl)c(Cl)c1)NCCCCCN1CC[C@H](NC(=O)c2sc3ccccc3c2Cl)C1`, the inhibition (as a rule, the change of the read-out against control, counted positive when it falls) in experiment [1] is 5.64%; in experiment [2], 3.45%; in experiment [3], -1.69%.

For the molecule `CC(C)(C)c1nn(-c2ccccc2)c2[nH]c(=O)c(CNCc3ccc4c(c3)OCO4)cc12`, the inhibition is 6.79% in experiment [1], 3.28% in experiment [2] and 3.39% in experiment [3].

For the molecule `CCC(Cc1ccccc1)c1cc(O)c(Cc2ccc(-c3ccccc3)cc2)c(=O)o1` (stereo not given), the inhibition was determined as 2.42% in experiment [1], 2.07% in experiment [2] and 0.95% in experiment [3].

Turning to `Cc1cc(N(C)C)nc(Nc2ccc(NC(=O)c3cccc(F)c3)cc2)n1`, the inhibition was found to be 3.36% in experiment [1], 10.1% in experiment [2] and 3.75% in experiment [3].

Take `Cc1ccc(NC(=O)c2cccc(N3CCN(c4ccncc4)CC3)c2)cc1F`: the inhibition in experiment [1] worked out at 10.8%; in experiment [2], 9.25%; in experiment [3] it was 15.6%.

With `Cc1cc(O)c(-c2ccc(OCc3ccc(Cl)cc3)cc2)c(C)n1`, the inhibition was 0.84% in experiment [1], 0.22% in experiment [2] and -0.29% in experiment [3].

For the molecule `O=C(Nc1ccc(OC2CCN(Cc3ccco3)CC2)c(Cl)c1)c1ccc2ncccc2c1`, the inhibition in experiment [1] was 4.38%; in experiment [2], 2.97%; in experiment [3], 2.34%.

With `CCC(C)OC(=O)C1=C(C)NC2=C(C(=O)CC(c3ccc(OC)c(OC)c3)C2)C1c1ccc(O)cc1` (stereo not given), the inhibition in experiment [1] was determined as 3.25%; in experiment [2], 1.77%; in experiment [3], 1.8%.

Regarding `Cc1nn(-c2cccc(Cl)c2)c2c1C(C(=O)c1ccc3c(c1)OCO3)CC(=O)N2` (stereo not given), the inhibition in experiment [1] was -2.6%; in experiment [2], -0.95%; in experiment [3], -2.87%.

With `CN1CCC(NCc2ccc(-c3cccc(S(=O)(=O)NCCc4ccccn4)c3)cc2)CC1`, the inhibition in experiment [1] is 0.27%; in experiment [2], -0.63%; in experiment [3] it was 1.83%.

As for `COc1cccc(CNC(=O)c2cc(CNCc3ccccc3)ccc2-c2cccc(CNCc3ccc(-c4ccccc4)cc3)c2)c1`, the inhibition in experiment [1] amounted to 3.83%; in experiment [2], 4.88%; in experiment [3], 6.21%.

Turning to `COc1ccc(-c2ccnc(-c3cccc(-c4ccccn4)n3)c2)cc1`, the inhibition in experiment [1] came to 7.03%; in experiment [2] it was 24.9%; in experiment [3], 2.98%.

Consider `CCN(CC)CCN(Cc1ccc(-c2ccc(C(F)(F)F)cc2)cc1)C(=O)c1ccc(-c2ccc(NC(=O)OC)cc2C)cc1`, for which the inhibition in experiment [1] was determined as 29.9%; in experiment [2], 17.9%; in experiment [3], 10.1%.

With `CCN1CCC(N(Cc2ccc(-c3ccc(C(F)(F)F)s3)cc2)C(=O)Cn2c(CCc3cccc(F)c3F)nc(=O)c3ccccc32)CC1`, the inhibition is 6.57% in experiment [1], 5.93% in experiment [2] and 5.76% in experiment [3].

As to `COc1cccc2cc(C(=O)N[C@@H](CC(C)C)C(=O)N[C@H](C=NN(C)C(=O)OC(C)(C)C)Cc3ccccc3)oc12`, the inhibition amounted to 5.65% in experiment [1], 7.62% in experiment [2] and 5.03% in experiment [3].

As to `COc1ccc(NC(=O)[C@H](Cc2ccccc2)Nc2cc(C)nc(NCc3ccccc3C)n2)cc1`, the results for the inhibition in experiment [1], in experiment [2] and in experiment [3] were 4.42%, 5.01% and 2.59%, respectively.

In the case of `O=c1ccc2ncc(Cl)c3c2n1CC3CN1CCC(NCc2cc3c(cn2)OCCO3)CC1` (stereo not given), the inhibition in experiment [1] is 8.8%; in experiment [2], 14.5%; in experiment [3], 5.05%.

Turning to `CC(C)N1CCN(C(CN2CCN(CCCOc3cccc(F)c3)CC2)c2ccc(F)cc2)CC1` (stereo not given), the inhibition in experiment [1] is -2.25%; in experiment [2] it was -0.57%; in experiment [3] it was -1.78%.

As for `CCCN(C(=O)c1ccccc1C)c1nnc(-c2cccc(C)c2)s1`, the inhibition is -3.02% in experiment [1], -1.93% in experiment [2] and -2.31% in experiment [3].

In the case of `Cc1nnc(N2C(=N)SC(=Cc3ccc(-c4ccc(OC(F)(F)F)cc4)o3)C2=O)s1`, the inhibition in experiment [1] was determined as 4.77%; in experiment [2] it was 2.59%; in experiment [3] it was 3.61%.

Turning to `O=C(NCC1CCN(CC2CCCCC2)C1)c1cc(-c2cccc(C(F)(F)F)c2)cs1` (stereo not given), the values for the inhibition in experiment [1], in experiment [2] and in experiment [3] were -1.1%, -0.44% and -2.1%, respectively.

As for `Cc1cccc2nc(-c3cccc(-c4cccc(CNCc5cnn(-c6ccccc6)n5)c4)c3)[nH]c12`, the values for the inhibition in experiment [1], in experiment [2] and in experiment [3] were 0.8%, 1.43% and 2.51%, respectively.

For `CC(C)(C)OC(=O)N[C@@H](CS(=O)(=O)CCNC(=N)COCc1ccccc1)C(=O)OC(C)(C)C`, the inhibition in experiment [1] was determined as 7.09%; in experiment [2], 6.29%; in experiment [3], 5.74%.

`Cc1nc2nc(N)nc(N)c2c(C)c1Cc1ccccc1I`: the inhibition was found to be 9.13% in experiment [1], 8.12% in experiment [2] and 6.31% in experiment [3].

Take `COC(=O)c1ccccc1N1CCN(CCCCNC(=O)c2ccc(NC(=O)c3cc(Cl)cc(Cl)c3)cc2)CC1`: the inhibition worked out at 3.86% in experiment [1], 5.53% in experiment [2] and 3.09% in experiment [3].

As for `CN1CCC(OC(=O)c2cc3cc(-c4ccccc4)ccc3n2S(=O)(=O)c2ccccc2)CC1`, the inhibition worked out at 1.64% in experiment [1], 0.71% in experiment [2] and 3.61% in experiment [3].

As for `O=C(/C=C/c1ccc(Cl)c(Cl)c1)NCCCCCN1CCCN(C(=S)Nc2cccc(Cl)c2)CC1`, the inhibition in experiment [1] was 0.6%; in experiment [2], -0.74%; in experiment [3], 0.17%.

For the molecule `Cc1noc(C)c1-c1cccc(CNCc2ccc(-c3ccc(-c4nc5cccc(C)c5[nH]4)cc3)cc2)c1`, the results for the inhibition in experiment [1], in experiment [2] and in experiment [3] were 2.03%, 0.15% and -0.62%, respectively.

On to `CCc1cc(-c2n[nH]c(C(F)(F)F)c2-c2ccccc2)c(O)cc1OC`, for which the inhibition in experiment [1] was 2.03%; in experiment [2], 1.54%; in experiment [3], 2.44%.

With `COc1cc2nccc(Nc3ccc(Oc4ccccc4)cc3)c2cc1OC`, the inhibition in experiment [1] came out at 3.01%; in experiment [2] it was 9.3%; in experiment [3], 4.02%.

Turning to `COc1ccc(C=C2SC(=N)N(c3ccccc3OC)C2=O)cc1`, the inhibition in experiment [1] is 6.44%; in experiment [2], 5.54%; in experiment [3], 6.86%.

For `CN1CCN(c2ccc(-c3cccc(NC(=O)c4cccc(Cl)c4)c3)nn2)CC1`, the inhibition in experiment [1] stood at 2.62%; in experiment [2], 1.54%; in experiment [3], 3.23%.

With `CN(C)CCN(C)Cc1ccc(-c2cccc(NC(=O)c3ccc(Cl)cc3)c2)cc1`, the results for the inhibition in experiment [1], in experiment [2] and in experiment [3] were 4.75%, 2.96% and 1.03%, respectively.

In the case of `O=C1Nc2cccc3c2C1(CCCCN1CCC(c2c(-c4ccc(F)cc4)[nH]c4ccccc24)CC1)CCC3` (stereo not given), the results for the inhibition in experiment [1], in experiment [2] and in experiment [3] were 5.51%, 5.23% and 6.27%, respectively.

Regarding `Cc1nnc(Sc2ncnc3scc(-c4ccc(F)cc4)c23)s1`, the inhibition in experiment [1] amounted to 2.38%; in experiment [2], 3.03%; in experiment [3], 1.02%.

Take `O=C(Nc1cccc(-c2csc(NC(=O)c3ccc4ccccc4c3)n2)c1)c1ccc2ccccc2c1`: the inhibition in experiment [1] stood at 1.53%; in experiment [2], 1.22%; in experiment [3], 0.66%.

As to `CCc1ccc(C2CCN(CCCCNC(=O)c3ccc(NC(=O)c4ccc(Cl)cc4)cc3)CC2)c(OC)c1`, the results for the inhibition in experiment [1], in experiment [2] and in experiment [3] were 9.49%, 2.21% and 1.66%, respectively.

With `CCCOc1cccc(C(=O)N[C@@H](Cc2ccccc2)[C@H](O)CNCc2ccccc2OC)c1`, the values for the inhibition in experiment [1], in experiment [2] and in experiment [3] were 3.73%, 2.98% and 4.75%, respectively.

For the molecule `c1ccc(CNCc2cccc(-c3ccc(-c4nc5ccccc5[nH]4)s3)c2)cc1`, the values for the inhibition in experiment [1], in experiment [2] and in experiment [3] were 4.03%, 3.45% and 3.41%, respectively.

For `Cc1cc(C(=O)Nc2ccc(OCc3ccccc3)cc2)on1`, the figures for the inhibition in experiment [1], in experiment [2] and in experiment [3] were -1.56%, -2.29% and 0.64%, respectively.

Turning to `O=C(C=Cc1ccc(Cl)c(Cl)c1)NCCCCCN1CCC(CCNC(=O)c2sc3ccccc3c2Cl)CC1`, the results for the inhibition in experiment [1], in experiment [2] and in experiment [3] were 11.5%, 9.43% and 8.75%, respectively.

Turning to `COc1ccc2nccc([C@@H](O)CN3CCC(NC(=O)C(c4cc5ccccc5o4)N4CCN(Cc5ccccc5)CC4)CC3)c2c1` (stereo not given in full), the values for the inhibition in experiment [1], in experiment [2] and in experiment [3] were 3.8%, 1.35% and 0.77%, respectively.

For `O=c1cnc2ccc(F)cc2n1CCN1CCC(NCc2cc(-c3ccccc3)cs2)CC1`, the inhibition stood at 28.4% in experiment [1], 32.4% in experiment [2] and 48.5% in experiment [3].

Consider `Cn1nc(-c2cccc(CNCc3ccccc3)c2)c2cnc(NC3CCCC3)nc21`, for which the values for the inhibition in experiment [1], in experiment [2] and in experiment [3] were -0.97%, 0% and -1.01%, respectively.

In the case of `CN(C)CCC(O)C=C(c1ccc(Cl)cc1)c1ccc(Cl)cc1` (stereo not given), the inhibition in experiment [1] stood at 9.31%; in experiment [2], 7.5%; in experiment [3], 4.86%.

For `CCN(CC)CCNC(=O)c1ccc(NC(=O)c2cc3c(C)nn(-c4ccc(Cl)cc4)c3s2)cc1`, the inhibition was determined as 2.43% in experiment [1], 2.37% in experiment [2] and 1.83% in experiment [3].

Regarding `Cc1nc(C)c(-c2ccc(Sc3ccc(Cl)cc3)cc2)c(O)c1Br`, the inhibition in experiment [1] is -2.06%; in experiment [2] it was -1.57%; in experiment [3] it was -1.9%.

For `COc1cc2nc(NCCc3cccc(Cl)c3)nc(NCc3ccccc3)c2cc1OC`, the inhibition in experiment [1] turned out to be 5.15%; in experiment [2] it was 6.21%; in experiment [3] it was 1.06%.

Regarding `CN1CCC(N(Cc2ccc(-c3ccc(Cl)cc3)cc2)C(=O)Cn2c(CCc3cccc(F)c3F)cc(=O)c3ccccc32)CC1`, the inhibition in experiment [1] was 8.97%; in experiment [2] it was 3.73%; in experiment [3], 8.07%.

On to `COc1ccc(CNC2CCN(c3ccc(NC(=O)c4cccc(Cl)c4)cc3)CC2)cc1OC`, for which the figures for the inhibition in experiment [1], in experiment [2] and in experiment [3] were 2.25%, 1.47% and 0.61%, respectively.

In the case of `CC(CN(C)C)C(=O)Nc1ccc(-c2ccc(-c3nc4ccccc4[nH]3)s2)cc1` (stereo not given), the inhibition came out at 2.59% in experiment [1], 3.52% in experiment [2] and 6.24% in experiment [3].

As to `CC(=O)Nc1cccc(C(=O)Nc2cccc(-c3cccc(-c4nc5cc(F)ccc5[nH]4)c3)c2)c1`, the results for the inhibition in experiment [1], in experiment [2] and in experiment [3] were 3.73%, 3.51% and 7.22%, respectively.

Take `Cc1cc(C(=O)CN2C(=O)NC3(CCOc4ccccc43)C2=O)c(C)n1Cc1ccc(F)cc1` (stereo not given): the inhibition in experiment [1] was 3.91%; in experiment [2], 2.31%; in experiment [3] it was 1.1%.

With `COC(=O)c1ccc2nc(-c3ccc(C(=O)NC4CCN(Cc5ccccc5)CC4)s3)[nH]c2c1`, the inhibition came out at 6.63% in experiment [1], 10.5% in experiment [2] and 8.06% in experiment [3].

In the case of `O=C(CCc1c[nH]cn1)Nc1cccc(-c2ccc(-c3nc4cc(F)ccc4[nH]3)cc2)c1`, the inhibition was found to be 16.3% in experiment [1], 13.1% in experiment [2] and 16.6% in experiment [3].
